From PubChem BioAssay (NCATS)
Results filed as inconclusive are left out. Active and inactive are the calls of the source. Calls follow the shape of the dose curve; as a rule, active = well fitted inhibition curve with a large enough effect in the repeat runs; inconclusive = weak or mixed curves; inactive = flat fitted curve, though single readings scatter.

Biological target: Cytochrome P450 2D6 (Homo sapiens) (UniProt P10635)
Assay: Cytochrome P450 family 2 subfamily D member 6 (CYP2D6) small molecule antagonists: luciferase biochemical (cell-free) qHTS assay (AID 1645840); also: nearly all actives have a fitted effect of over 55% in size
Conditions: P450-Glo CYP2D6 enzyme, luciferin luminescence, 1 h; series mostly up to 57.4 µM
Outline: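 P450-Glo luminescent screen: recombinant CYP2D6 enzyme–proluciferin substrate mix preincubated with compound 10 min at room temperature, then NADPH regeneration added for 1 h at room temperature. Detection reagent added for 20 min; luciferin light read as relative luminescence units.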
Potency is read from the fitted curve at half-maximal effect.

Sequence of Cytochrome P450 2D6 (Homo sapiens) (P10635 whole entry, looked up): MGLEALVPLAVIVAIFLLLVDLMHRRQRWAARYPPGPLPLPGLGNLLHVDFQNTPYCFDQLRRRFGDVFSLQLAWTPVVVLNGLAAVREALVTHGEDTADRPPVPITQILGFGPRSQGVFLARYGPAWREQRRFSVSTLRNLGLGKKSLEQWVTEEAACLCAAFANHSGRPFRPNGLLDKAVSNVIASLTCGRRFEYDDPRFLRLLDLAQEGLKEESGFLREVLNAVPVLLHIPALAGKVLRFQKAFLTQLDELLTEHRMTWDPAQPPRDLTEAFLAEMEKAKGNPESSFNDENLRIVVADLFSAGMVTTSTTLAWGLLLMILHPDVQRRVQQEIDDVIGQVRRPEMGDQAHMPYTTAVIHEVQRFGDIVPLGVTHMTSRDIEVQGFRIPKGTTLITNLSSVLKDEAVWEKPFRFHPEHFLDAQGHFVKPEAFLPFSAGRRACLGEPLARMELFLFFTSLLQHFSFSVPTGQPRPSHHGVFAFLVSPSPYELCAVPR

SMILES	Potency
COc1ccc2nc3n[nH]c(C)c3c(NCCOCCO)c2c1	9.52 µM (active)
CC(C)NC(=O)COc1cccc(-c2nc(Nc3ccc4[nH]ncc4c3)c3ccccc3n2)c1	2.68 µM (active)
CC(C)c1cc2c(N3CCN(C4=NCC(C)(C)S4)CC3)ncnc2s1	3.01 µM (active)
CC(C)(O)C(=O)N1CCN(c2ccc(C(F)(F)F)c(C3=C(c4c[nH]c5ccccc45)C(=O)NC3=O)c2)CC1	21.3 µM (active)
Oc1ccc(-c2cnc3ccc(NCc4ccco4)nn23)cc1	1.69 µM (active)
O=C(NCCCN1CCC2(CC1)OCc1ccccc12)[C@H]1CCCN1Cc1ccccc1	2.13 µM (active)
COCCCNC(=O)c1ccc(Cn2c(=O)c3ccccc3n(Cc3ccc(C(C)C)cc3)c2=O)cc1	inactive
NC(=O)c1cnc(N[C@@H]2CCCC[C@H]2N)nc1Nc1cccc(-n2nccn2)c1	19 µM (active)
CC(=O)NCc1cccc(OC[C@@H](O)CNCCc2ccc(NS(=O)(=O)c3ccccc3)cc2)c1	0.849 µM (active)
CCCC(CCC)C(=O)Nc1ccn([C@@H]2O[C@H](CO)[C@@H](O)C2(F)F)c(=O)n1	inactive
Cc1cn2c(n1)Cc1ccc(Cl)cc1C(c1ccc(N)cc1)=N2	16.9 µM (active)
Cc1c(C2=CCN(C(=O)N(C)C(C)C)CC2)nnn1-c1cccnc1F	inactive
O=c1ccc2ccc(OCCCCN3CCN(c4cccc5sccc45)CC3)cc2[nH]1	1.34 µM (active)
CC(C)[C@@H](c1ccc(C(F)(F)F)cc1CN(Cc1cc(C(F)(F)F)cc(C(F)(F)F)c1)c1nnn(C)n1)N1CCC(C(=O)O)CC1	12 µM (active)
CN1CCN(C2=Nc3ccccc3Nc3ccc(OS(=O)(=O)C(F)(F)F)cc32)CC1	3.38 µM (active)
COc1ccc(CCCN2CCC(COC(c3ccccc3)c3ccccc3)CC2)cc1	0.0535 µM (active)
CC(C)Oc1ccc(-c2cnc3c(-c4ccnc5ccccc45)cnn3c2)cc1	inactive
CCN(CCNC(=O)Nc1ccccc1Br)c1cccc(C)c1	1.9 µM (active)
COc1ccc(OC)c(-c2ccc(NC(=O)c3ccncc3F)cc2)c1	inactive
C[C@@H](NC(=O)C(=O)c1c[nH]c2ccc([N+](=O)[O-])cc12)c1ccccc1	inactive

SMILES	Potency
CCn1c2ccccc2c2cc(Nc3ccnc(NCCCN4CCOCC4)n3)ccc21	inactive
NC(=O)c1nc(Nc2ccccc2)sc1NC(=O)C1CCCCC1	inactive
COc1ccc(-c2cc3onc(-c4ccncc4)c3c(=O)n2C)cc1	9.52 µM (active)
CC#C[C@@H](CC(=O)O)c1ccc(OCc2ccc(CN3CCC4(C=Cc5ccccc54)CC3)s2)cc1	15.1 µM (active)
Cc1cc(NC(=O)c2cccc(NC(=O)/C=C/CN(C)C)c2)ccc1Nc1nccc(-c2cccnc2)n1	10.7 µM (active)
Cc1ccc(S(=O)(=O)N2CCC[C@H]2c2ccc(F)cc2)cc1	inactive
Cc1[nH]c(/C=C2\C(=O)Nc3ccc(F)cc32)c(C)c1C(=O)NCCN1CCCC1	inactive
Fc1ccc(N2CCN(CCC3OCCc4ccccc43)CC2)cc1 (centres undefined)	1.9 µM (active)
COC(=O)C(Cc1ccc(OCCn2c(=O)sc3cc(C(=O)c4ccccc4)ccc32)cc1)C(=O)OC	inactive
COc1cc(-c2nc(N[C@H](CO)Cc3ccccc3)ccc2C(=O)NCCOc2ccccc2)cc(OC)c1OC	12 µM (active)
C[C@@H](NC(=O)c1ccc(C#Cc2cccc(F)c2)cn1)C(C)(C)O	inactive
COc1ccccc1-c1ccc(-c2cn(C(=O)N3CCCCC3Cc3ccccc3)nn2)cc1 (centres undefined)	inactive
O=C(NCCCN1CCOCC1)c1cnn2c(-c3ccccc3)cc(-c3ccccc3)nc12	inactive
N#Cc1cccc(C(=O)Nc2cc(-c3ccccc3)nn2-c2ccccc2)c1	inactive
CC[C@@H](Nc1c(Nc2cccc(C(=O)N(C)C)c2O)c(=O)c1=O)c1cc(C(C)C)co1	16.9 µM (active)
CCNc1nc(Nc2cc(F)c(C(=O)N3CCOCC3)cc2OC)ncc1C(F)(F)F	inactive
CC(C)(C)Oc1ccc(OCC2Cc3ccccc3CN2C(=O)c2cccc3ccccc23)cc1 (centres undefined)	inactive
O=C(NCCN1CCC(n2c(=O)[nH]c3ccccc32)CC1)c1cc2cc(F)ccc2[nH]1	15.1 µM (active)
O=C(Nc1cc(C(F)(F)F)cc(C(F)(F)F)c1)c1cnc(Cl)nc1C(F)(F)F	19 µM (active)
